Source: PubChem BioAssay (National Center for Advancing Translational Sciences (NCATS))
This excerpt belongs to a sample that is enriched for hits.
KDM5B inhibitor: inhibitors of human KDM5B histone demethylase | KDM5B demethylase, FDH-coupled NADH fluorescence (FDH is formaldehyde dehydrogenase) | Potency, µM (series often up to 57.7 µM), actives largely listed as inhibitors | actives 2.6% (n = 220,000) | AID 1347165; active = well fitted inhibition curve with a large enough effect; note: 0% is about no effect; nearly all actives have a fitted effect of over 70% in size
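Compound dilutions met 200 nM (final) KDM5BΔAP for 10 min at room temperature before substrate addition. The substrate mix held 12.5 µM H3K4me3 with cofactors 25 µM α-ketoglutarate and 50 µM Fe²⁺. NADH signal gain over 30 min defined activity.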
Numbers without * were called inactive; i = inactive. Potency is the fitted concentration of half-maximal effect.

SMILES	KDM5B inhibitor
O=C(Nc1nn2c(-c3ccccc3)nnc2s1)c1ccccc1F	i
Cn1c(C(=O)NCCN2CCOCC2)nc2nc(-c3ccccc3)c(Cl)cc21	35µM*
Cc1ccccc1S(=O)(=O)N1CCCC(CCC(=O)NC2CC2)C1 (stereo not drawn)	14µM*
C[C@]1(CO)[C@H]2Cc3sc(NC(=O)c4ccc(F)cc4)nc3[C@@H](CC(=O)O)[C@]2(C)CC[C@H]1O	i
COc1cccc(C(C)N(C)C(=O)c2cc(Cn3ccnc3C(C)C)[nH]n2)c1 (stereo not drawn)	i
COc1ccccc1C(=O)N1CC(Oc2cccc(-c3nc(-c4ccccc4)no3)c2)C1	22µM*
Cc1nc2cc(NC(=O)c3cc(S(=O)(=O)N(C)c4ccccc4)ccc3Cl)ccc2o1	i
COc1ccc(OC)c([S+](=O)([O-])c2nnn3c2nc(N2CCOCC2)c2ccccc23)c1	i
COCCn1ncc(N2CCCC(CC(=O)N(C)Cc3ccccc3)C2)cc1=O (stereo not drawn)	i
CC1CCCN(C(=O)CSc2nnc(-c3cccs3)n2N)C1 (stereo not drawn)	i
CN(C)C[C@@H]1CN(c2ccncn2)C[C@H]1NC(=O)c1ccco1	i
COc1ccc(C(=O)N2CCC3(C2)C(=NC2CCCC2)NC(=O)N3c2cccc(OC)c2)cc1 (stereo not drawn)	i
Fc1ccc(/C=N/Nc2cccc(Cl)c2)cc1F	i
C[C@]1(CO)[C@H]2Cc3sc(-c4ccccc4)nc3[C@@H](CC(=O)O)[C@]2(C)CC[C@H]1O	32µM*
COc1ccccc1-c1[nH]nc2ncc(-c3ccccc3O)nc12	i
O=C(NCc1ccc2c(c1)OCO2)c1nc(-c2cc(Cl)cc(Cl)c2)c2ccccn12	14µM*
COc1ccc(-c2nc(CN3CCN(C(=O)NCCc4ccccc4)CC3)c(C)o2)cc1	i
O=C(O)c1cc(NCc2ccc(-c3ccccc3)cc2)ccc1N1CCOCC1	i
Cc1ccc(C2CC(=O)Nc3cc4c(cc32)OCO4)cc1Br (stereo not drawn)	i
CCCCCCCCS(=O)(=O)CCSCCO	i
Cc1noc(C)c1[S+](=O)([O-])N1CCCC2(C1)NC(=O)c1ccccc1O2 (stereo not drawn)	i
COc1ccc(C(=O)N2CCc3nc(C)nc(-c4ccc(OC)cc4)c3CC2)cc1	i
O=C(NCc1ccccc1)c1cc2n(n1)CC(c1ccc(Cl)cc1)OC2 (stereo not drawn)	i
CCOc1ccc(C(=O)NC2CCN(c3cnn(CC)c(=O)c3)CC2)cc1	i
COc1ccc(-c2ccc3nnc(CNC(=O)c4ccccc4F)n3n2)cc1	28µM*
SMILES	KDM5B inhibitor
COCCCNC(=O)c1ccc2c(c1)n(Cc1ccc(OC)cc1)c(=O)c1ccnn12	i
Cc1cc(C)n(CC(=O)NCC2(C)CCOCC2)n1	i
CC(C)NC(=O)C1CCc2nnc(CNC(=O)c3ccccc3)n21 (stereo not drawn)	i
COCc1nc2nccc(-c3ccc(OC)cc3F)n2n1	28µM*
Cc1ccc(CNc2nc3ccccc3nc2NS(=O)(=O)c2cccc(Cl)c2)cc1	i
CC(C)c1nnc(C2CN(C(=O)Cc3ccsc3)CC23CCOCC3)o1 (stereo not drawn)	i
NCCC(=O)N1CCC(n2nccc2NC(=O)Nc2cccc(F)c2)CC1	11µM*
COc1ccc(Br)cc1/C=C(/C#N)C(=O)C(C)(C)C	i
CCc1nnc(NC(=O)c2cc(-c3ccc(C)cc3)nc3ccccc23)s1	i
Cc1nc(NCCCNC2CCCCC2)c2cnn(C)c2n1	i
CCCc1cc(=O)oc2cc(OC(C)C(=O)NCc3ccncc3)ccc12 (stereo not drawn)	i
CN1CCN(c2cc(=O)c3ccnc(Nc4ccc(F)c(Cl)c4)c3o2)CC1	i
COc1ccc(C(=O)NC2CCN(c3cnn(CC4CC4)c(=O)c3)CC2)c(OC)n1	i
CN(CC(=O)N1CCn2nc(Cc3ccccc3)cc2C1)Cc1ccncc1	14µM*
Cn1cccc1CN1CCC2(CC1)CC(=O)c1ccccc1O2	25µM*
COc1ccc(-c2[nH]nc3ncc(-c4ccccc4F)nc23)cc1F	i
Cc1cnc(CC2CCN(C(=O)Cc3cccc(F)c3)CC2)n1CC1CC1	i
CN(C)C(=O)NCc1cc2n(n1)CCN(Cc1cn[nH]c1-c1ccccc1)C2	i
Cc1ccc(CSCC(=O)NCc2ccc3c(c2)OCO3)cc1	i
CCOc1ccc(-c2ccnc(N3CCNC(C)C3)n2)cc1C(=O)O (stereo not drawn)	28µM*
CC1CCC(C(=O)Nc2ccc3ccccc3c2)CC1 (stereo not drawn)	i
O=S(=O)(c1ccc(-c2csc(-c3cccc(Cl)c3)n2)cc1)N1CCOCC1	i
